# Screening data as filed in PubChem.
# FBPA Giardia inh: qHTS Assay for Inhibitors of Fructose-1,6-bisphosphate Aldolase from Giardia Lamblia | A8B2U2 | purified Giardia FBPA | Potency, µM (doses to about 59.6 µM), for the others: at the highest dose activity, negative = inhibition, hits mostly inhibitors | 0.71% of 290,000 active | AID 2451, 2010; also: potency is read from the fitted curve at half-maximal effect; % is scaled to controls: 0 for no effect and ±100 for the full control effect; nearly all actives have a fitted effect of over 55% in size
# Target sequence (A8B2U2 whole entry, looked up): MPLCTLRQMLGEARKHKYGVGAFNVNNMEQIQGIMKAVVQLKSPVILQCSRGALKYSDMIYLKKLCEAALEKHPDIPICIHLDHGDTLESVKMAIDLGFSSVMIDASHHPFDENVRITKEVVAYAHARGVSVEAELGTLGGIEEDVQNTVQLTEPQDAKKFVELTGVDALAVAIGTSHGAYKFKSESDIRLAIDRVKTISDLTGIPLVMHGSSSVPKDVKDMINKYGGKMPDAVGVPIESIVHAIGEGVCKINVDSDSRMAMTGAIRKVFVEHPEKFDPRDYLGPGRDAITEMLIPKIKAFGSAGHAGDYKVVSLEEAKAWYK
#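 40 nM FBPA preincubated 10 min at RT with compound (up to 57.5 uM final), then substrate plus GAPDH/TPI/NAD/arsenate coupling and diaphorase/resazurin added. Fluorescence read after 20 min at RT, 525/598 nm.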
# Shiga toxin inh: A qHTS for Small Molecule Inhibitors of Shiga Toxin. Vero cells, Shiga toxin protein synthesis inhibition reporter. inhibition, % at 38.7 µM. 9.2% of 290,000 active. AID 2315, 2010; in the data active = inhibition mostly above about 28%, no sharp cut-off; inactive = mostly below about 43%; also: 0% is about no effect
# Tb PYK inh: qHTS of Trypanosoma Brucei Inhibitors | pyruvate kinase (Trypanosoma brucei), Q57TT1 | TbPYK enzyme, Kinase-Glo Plus ATP luminescence, 45 min | 0.12% of 410,000 active | AID 624173, 2012 | Potency, µM (titrated, usually from 76.8 µM), without a hit: top-dose activity, negative = inhibition, actives largely listed as inhibitors; also: potency is read from the fitted curve at half-maximal effect; % is scaled to controls: 0 for no effect and ±100 for the full control effect; nearly all actives have a fitted effect of over 50% in size
#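 TbPYK + substrate in 50 mM TEA pH 7.2, 100 mM KCl, 10 mM MgCl2, 0.05% BSA, 0.01% Tween-20; cpd pinned; ADP 130 uM final; 45 min RT; Kinase-Glo Plus 10 min; luminescence endpoint.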
# Cycloheximide cs: Cycloheximide Counterscreen for Small Molecule Inhibitors of Shiga Toxin; max response, %; cell reporter, cycloheximide protein synthesis inhibition counterscreen; 12% of 300,000 active; in the data active = max response mostly above about 13%, no sharp cut-off; inactive = mostly below about 14%; also: read at 38.3 µM for the half of the compounds with a filed dose; 0% is about no effect
# LmPK inhibitor: qHTS Assay for Inhibitors of Leishmania Mexicana Pyruvate Kinase (LmPK); 0.37% of 290,000 active; purified LmPK, Kinase-Glo ATP luminescence, 1 h; Potency, µM (series often up to 57.5 µM), inactives show at the highest dose activity change, negative = inhibition, usual class: inhibitors; Q27686; also: potency is read from the fitted curve at half-maximal effect; % is scaled to controls: 0 for no effect and ±100 for the full control effect
#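 Pyruvate kinase activity monitored as ATP production (luciferase luminescence). Conditions: 0.1 nM enzyme, 0.5 mM PEP, 0.1 mM ADP, 1 h, RT; normalized against uninhibited and no-enzyme wells.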
# RE007 growth inh: qHTS Assay for Inhibitors of the HIV-1 protein Vpr; S. pombe RE007 Vpr strain, BacTiter-Glo ATP luminescence, 24 h; Potency, µM (series often up to 92.2 µM), for inactives: at the top dose activity change, negative = less growth, hits mostly inhibitors; 0.21% of 360,000 active; active = well fitted falling curve with a large enough effect; inconclusive = small, poorly fitted or top-dose-only effect; inactive = no such curve, though single readings can be large or run the other way; also: potency is read from the fitted curve at half-maximal effect; % is scaled to controls: 0 for no effect and ±100 for the full control effect; nearly all actives have a fitted effect of over 50% in size
#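 Fission yeast RE007 carrying one integrated HIV-1 vpr copy, seeded at OD 0.01 in PMG+AL medium with 23 nL pinned compound. Grown 24 h at 30 degrees; viability read by BacTiter-Glo luminescence after 5 min.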
# * hit, by the source's call; ? = inconclusive; / = no result given; + = active, no number; ! = not confirmed by another sample; [ ] = another dose, or the depositor's remark. The entries come from a sample that favours hits as a whole. Unless noted, calls follow the shape of the dose curve; as a rule, active = well fitted curve in the direction sought with a large enough effect; inconclusive = small, poorly fitted or top-dose-only effect, or another doubt; inactive = no such curve, though single readings can be large; an effect the other way counts as inactive or inconclusive.
SMILES,FBPA Giardia inh,Shiga toxin inh,Tb PYK inh,Cycloheximide cs,LmPK inhibitor,RE007 growth inh
CCOc1ccc(OCCSc2nc3ccccc3o2)cc1,1%,26,-8%,15*,0%,-10%
CCCC[C@@H]1C[C@H]1C(NC(=O)c1cccs1)c1ccc(C(F)(F)F)cc1 (some centres not stated),-2%,/,/,/,/,/
CC1CCCC(NC(=O)COC(=O)c2ccccc2[N+](=O)[O-])C1C (configuration not stated),2%,83*,-2%,30*,4%,27%
Cc1cc(C)c(NC(=O)Cn2c(=O)n(-c3ccc(F)cc3)c(=O)c3c(C)c(C(=O)N(C)C)sc32)c(C)c1,/,/,1%,/,/,/
CC(C)CC1c2[nH]c3ccccc3c2CCN1C(=O)CCC(=O)N(C)C (configuration not stated),-12%,44*,0%,18,1%,7%
COc1ccc(C(=O)N2CCCC(CNC(=O)c3ccccc3Cl)C2)o1 (configuration not stated),/,20,7%,18*,1%,2%
Cc1ccccc1OCC(=O)Nc1cccc(Cl)c1C,7%,9,-2%,8,0%,-12%
Cc1ccccc1CNCCCSc1nnnn1C,/,/,0%,/,/,/
Cc1ccc(C)c(NC(=O)c2cc(S(=O)(=O)N3CCCc4ccccc43)ccc2F)c1,/,/,-6%,/,/,/
O=C(NNC(=O)c1ccccc1Cl)c1ccccc1Cl,-1%,17,0%,18*,-9%,-5%
COCC1CCN(C(=O)c2cc(COc3ccc(F)cc3Cl)on2)C1 (configuration not stated),/,/,-1%,/,/,2%
CC(C)c1cc(=O)n2c(nc3ccccc32)[nH]1,?,27,-3%,13*,2%,-19%
Nc1n[nH]c(C2CC2)c1N=Nc1ccc(Cl)cc1,-1%,35,12%,8,0%,-17%
O=C(/C=C/c1c(F)cccc1Cl)N1CCOCC1,/,51*,4%,48*,-14%,5%
COc1cc(C#N)ccc1OCC(=O)NCc1cccs1,1%,53,-2%,15*,0%,1%
CN1CCN(CCCNC(=O)c2ccc(/C=C3\Oc4ccccc4N(Cc4ccccc4F)C3=O)cc2)CC1,-8%,-3,3%,-7,5%,2%
C(=N\Nc1nc2ccccc2[nH]1)/c1c[nH]c2ccccc12,1%,67*,-10%,54*,-4%,7%
COc1ccc(C(CC(=O)c2ccccc2)S(=O)(=O)c2ccc(C)cc2)cc1 (configuration not stated),1%,33*,-11%,34*,?,-19%
CCOC(=O)C1CCCN(C(=O)c2ccc3nc(-c4cccc(OC)c4)oc3c2)C1 (configuration not stated),-1%,72*,1%,32*,-3%,-9%
Cc1ccc(C(=O)n2c(-c3ccccc3)cnc2SCC(=O)Nc2ccc(C)cc2C)cc1,2%,48*,0%,-2,-2%,20%
CCOc1ccc2oc(=O)cc(CN3CCN(C(=O)c4ccc(OC)c(OC)c4)CC3)c2c1,/,/,4%,/,/,/
O=C(Nc1ccc(Br)cc1)N1CCc2ccccc2C1,-7%,126*,1%,53*,0%,-18%
O=C(N/N=C1/C[C@@H](O)[C@@H](O)[C@@H]2[C@@H]3C(=O)N(Cc4ccc5c(c4)OCO5)C(=O)[C@H]3CC[C@@H]12)OCc1ccccc1,0%[12.9 µM],/,/,/,/,/
FC(F)(F)c1ccccc1NC(=S)Nc1ccccc1,?,-6,7%,-2,0%,15%
Cc1cc(C(=O)CSc2nnc(N)s2)c(C)n1Cc1cccs1,-5%,83*,-2%,57*,-24%,5%
SMILES,FBPA Giardia inh,Shiga toxin inh,Tb PYK inh,Cycloheximide cs,LmPK inhibitor,RE007 growth inh
COc1cccc(CNc2nc3ccccc3n2C)c1O,-8%,/,-5%,35*,1%,-8%
CCc1ccc(OC(C)C(=O)Nc2c(C(=O)c3ccccc3)oc3ccccc23)cc1 (configuration not stated),/,/,-13%,/,/,/
COc1cccc(C2=NOC(C(=O)N3CCN(C(=O)c4ccco4)CC3)C2)c1 (configuration not stated),0%,23,2%,-2,4%,1%
COc1ccc2[nH]cc(CCNc3cc(-c4ccoc4)ncn3)c2c1,-9%,/,/,/,/,/
CC(C)(C)c1ccc(C2NC(=O)c3n[nH]c(-c4cccs4)c32)cc1 (configuration not stated),/,/,-5%,/,/,/
Brc1ccc2[nH]c3c(N4CCc5ccccc5C4)ncnc3c2c1,-25%,72*,-9%,49*,1%,-8%
COc1ccc(-c2cc(C(=O)N3CCc4ccccc4C3)no2)cc1,-1%,88*,-1%,28*,-1%,3%
Cc1ccc(C(=O)Nc2ccccc2C(=O)O)cc1S(=O)(=O)N1CCCCCC1,/,/,-9%,/,/,/
COc1cccc(-c2nc(-c3ccccn3)no2)c1OC,-2%,134*,-28%,37*,-6%,0%
N#Cc1nc(-c2ccccc2F)oc1NCCN1CCOCC1,0%,1,1%,-3,8%,-3%
CCCCNC(=O)CCCn1c(=O)c2ccccc2n(Cc2ccccc2C)c1=O,/,/,5%,/,/,/
NC(N)=NS(=O)(=O)c1ccc(NC(=S)NC(=O)/C=C/c2ccc(F)cc2)cc1,3%,-13,1%,-3,5%,6%
Cc1nnsc1C(=O)NC1CCCCC1,0%,-10,-1%,-8,-5%,-11%
CC1=CC(C)=Nc2ccccc2N1,-29%,62*,4%,45*,-1%,-1%
C[C@@H]1[C@H](C)CC[C@@]2(C(=O)O[C@H]3O[C@@H](CO[C@H]4O[C@@H](CO)[C@@H](O[C@H]5O[C@@H](C)[C@@H](O)[C@@H](O)[C@@H]5O)[C@@H](O)[C@@H]4O)[C@@H](O)[C@@H](O)[C@@H]3O)CC[C@]3(C)C(=CC[C@H]4[C@@]5(C)C[C@@H](O)[C@@H](O)[C@](C)(CO)[C@@H]5CC[C@@]43C)[C@@H]12,-3%[21.7 µM],/,/,/,/,/
CCN1CCc2c(sc(-n3cccc3)c2C(CCC(C)C)NC(=O)NCCC(=O)OC)C1 (configuration not stated),/,/,-4%,/,/,/
CN(C)c1nc(C=C(C#N)C#N)c(Cl)n1-c1ccc(F)cc1,-4%,6,-3%,24*,11%,4%
COCCCNCC(=O)Nc1ccc(OC(F)(F)F)cc1,-8%,-5,11%,-2,-5%,0%
CCCc1cc(C(=O)Nc2cccnc2Cl)no1,5%,59*,0%,55*,-7%,-3%
CN=C1NN=C(c2cc(C)n(-c3ccc(Cl)cc3)c2C)CS1,6%,136*,-10%,59*,0%,13%
CCNC(=O)N1CCC(n2nccc2NC(=O)CCCc2ccccc2)CC1,/,-16,4%,2,1%,5%
Cc1ccc(C)c(NC(=O)c2cc(=O)c3ccccc3o2)c1,-4%,17,-1%,33*,-1%,3%
O=C(COc1ccc(Cl)cc1)Nc1ccc(Cl)cc1C(=O)c1ccccc1,/,/,-6%,/,/,/
COc1cc(C(=O)NC(C)CCc2ccccc2)cc(OC)c1OC (configuration not stated),11%,/,-5%,-2,-3%,2%
CCn1c(CSc2nc3ccccc3s2)nc2ccccc21,-19%,21,-4%,22,5%,?
CN(C)c1ccc(/C=C2\C(=O)Nc3ccccc32)cc1,-14%,78*,/,76*,/,/
CCc1cc(-c2n[nH]c(=S)n2C(C)c2ccccc2)cs1 (configuration not stated),16%,4,-67%,13,14µM*,8%
O=[N+]([O-])c1ccccc1NC(=S)N/N=C/c1ccc(O)c(O)c1,?,74*,-11%,22*,0%,-3%
